Results filed as inconclusive are left out. Entries that show only a call come without a potency. Calls of active or inactive are those of the source. Calls follow the shape of the dose curve; as a rule, active = well fitted inhibition curve with a large enough effect in the signal ratio in the repeat runs (not every such curve was filed as active); inconclusive = weak or mixed curves, or effect the other way; inactive = flat fitted curve, though single readings scatter; the % refers to the signal ratio.

The nature of this assay: cAMP Responsive Elements (CRE) small molecule antagonists, cell-based qHTS assay (AID 1963591). As to conditions: CRE-bla HEK293T, beta-lactamase FRET ratio; series mostly up to 92.4 µM; activity change, negative = inhibition: at the top concentration. An excerpt: U.S. Tox21 Program National Center for Advancing Translational Sciences [NCATS] Division of Preclinical Innovation [DPI] U.S. Environmental Protection Agency [EPA] National Institutes of Environmental Health Sciences [NIEHS] National Toxicology Program [NTP] U.S. Food and Drug Administration [FDA] Tox21 Assay Overview: CREB (cyclic-AMP Responsive Element Binding Protein) is a cellular transcription factor. It binds to certain DNA sequences called cAMP Responsive Elements (CRE) and regulates the transcription of the genes. […] This cell line can be used to find agonists/antagonists of the cyclic AMP signaling pathway. The activation of the report gene under culture conditions can be detected by fluorescence intensity. This cell line has been used to screen the Tox21 10K compound library to […].
Tox21 Assay Protocol Summary: CRE-bla Hek 293T cells were suspended in assay medium (DMEM containing 10% dialyzed FBS, 0.1 mM NEAA, 1 mM sodium pyruvate and 25 mM HEPES) and dispensed at 2,000 cells/4 uL /well into 1536-well black wall/clear bottom plates using a Multidrop Combi (ThermoFisher Scientific, Waltham, MA) dispenser. After the assay plates were incubated at 37 C/5% CO2 for 18 hrs, 23 nL of compounds dissolved in DMSO, positive controls or DMSO only was transferred to the assay plate by a pintool workstation (Kalypsys, San Diego, CA), followed by addition of 1 […] uL of 1.25uM NKH477 (0.25 uM as final concentration) in assay medium using a Flying Reagent Dispenser (Aurora Discovery, San Diego, CA). The plates were incubated at 37 C and 5% CO2 for 3 hrs. Then 1 uL of LiveBLAzer B/G FRET substrate (Invitrogen, Carlsbad, CA) was added to each well using Bioraptr Flying Reagent Dispenser (FRD, Aurora Discovery, San Diego, CA). The plates were incubated at room temperature for 2 h.
In general terms: Quantitative high-throughput screening tests each substance at several concentrations.
For `C/C=C/c1ccc(OC)cc1`, the Potency entry is “inactive”.
On to `Cc1cc(Cc2ccc(N)c(C)c2)ccc1N`, for which the Potency entry was “inactive”.
Regarding `c1ccc2cc3ccccc3cc2c1`, the Potency result was “inactive”.
For `CC(=O)OC[C@H]1O[C@@](COC(C)=O)(O[C@H]2O[C@H](COC(C)=O)[C@@H](OC(C)=O)[C@H](OC(C)=O)[C@H]2OC(C)=O)[C@@H](OC(C)=O)[C@@H]1OC(C)=O`, the “activity change, negative = inhibition” value was -15.2% [at 42.4 µM] (inactive).
In the case of `Cc1ccncc1`, the Potency result was “inactive”.
Turning to `Cc1ccc(C)c(C)c1`, the Potency result was “inactive”.
Still for that read-out and setting: the entry for `CCCCCCC(=O)O` is “inactive”; for `O=C(c1cc(O)c(O)c(O)c1)c1ccc(O)c(O)c1O` it is “inactive”; for `CCCCN(CCCC)CCCC` it is “inactive”.
For the compound `O=[N+]([O-])C(CO)(CO)CO`, the Potency result was “inactive”.
With `NC(N)=NC(N)=NCCc1ccccc1`, the Potency result was “inactive”.
For `CC(C)OC(=O)COc1ccc(Cl)cc1Cl`, the Potency entry is “inactive”.
For the compound `CCCCCCCCCCCCCC[N+](C)(C)Cc1ccccc1`, the “activity change, negative = inhibition” value was -112% (inactive).
Take `CCCCCCCCCCCCCCCC(=O)OC(C)C`: the Potency result was “inactive”.
`Oc1ccc(Cc2ccccc2O)cc1`: the Potency result was “inactive”.
On to `C=C(C)C(=O)OCC(C)O` (stereo not given), for which the Potency result was “inactive”.
On the same count and under the same terms, the entry for `CCC[C@H](N[C@@H](C)C(=O)N1[C@H](C(=O)O)C[C@@H]2CCCC[C@@H]21)C(=O)OCC` is “inactive”.
With `CCCN(CCC)S(=O)(=O)c1ccc(C(=O)O)cc1`, the “activity change, negative = inhibition” value was -0.0084% (inactive).
On to `O=C(Cl)c1c(Cl)c(Cl)c(C(=O)Cl)c(Cl)c1Cl`, for which the Potency entry was “inactive”.
Same read-out and setting: the entry for `CC1(C)CC(N)CC(C)(CN)C1` (stereo not given) is “inactive”; for `CCOC(=O)C(C)(C)Oc1ccc(Cl)cc1` it is “inactive”.
Take `Cc1ccc(C)c(O)c1`: the “activity change, negative = inhibition” value is -1.19% (inactive).
On to `C=CC(=O)OCCCCCCCC(C)C`, for which the “activity change, negative = inhibition” value was -2.17% (inactive).
Same read-out and setting: the figure for `COc1ccc(C(=O)c2ccccc2O)c(O)c1` is -9.45% [at 42.4 µM] (inactive).
As for `OCCOCCOCCOCCO`, the Potency entry is “inactive”.
Same read-out and setting: as for `CC(C)=CCCC(C)CCO` (stereo not given), the entry is “inactive”.
Still for that read-out and setting: the entry for `Nc1nc(=S)c2[nH]cnc2[nH]1` is “inactive”; for `CC(=O)OCCOC(C)=O` it is “inactive”.
Still for that read-out and setting: as for `COc1ccccc1OCC(O)CO` (stereo not given), the entry is “inactive”; as for `Oc1ccc2ccccc2c1N=Nc1ccccc1`, “inactive”; as for `O=C1C(c2[nH]c3ccccc3c2O)=Nc2ccccc21`, “inactive”.
`CCOCCO`: the Potency result was “inactive”.
The same measure, in the same setting: as for `O=C=NCCCCCCN=C=O`, the entry is “inactive”.
As for `c1ccc(Oc2ccccc2)cc1`, the Potency result is “inactive”.
The same measure, in the same setting: as for `NS(=O)(=O)c1cc2c(cc1Cl)NC=NS2(=O)=O`, the entry is “inactive”; as for `C[Si]1(C)O[Si](C)(C)O[Si](C)(C)O[Si](C)(C)O1`, “inactive”.
Turning to `CC1(C)NC(=O)N(c2ccc([N+](=O)[O-])c(C(F)(F)F)c2)C1=O`, the “activity change, negative = inhibition” value was 7.72% [at 42.4 µM] (inactive).
With `CC(=O)Nc1ccc(C(=O)O)cc1`, the Potency result is “inactive”.
Same read-out and setting: as for `C[C@]12CC[C@@H]3c4ccc(O)cc4CC[C@H]3[C@@H]1C[C@@H](O)[C@@H]2O`, the entry is “inactive”; as for `CC(C)(C)c1cccc(C(C)(C)C)c1O`, “inactive”.

The record behind these values is PubChem BioAssay (Tox21).
